# SMN2 splice enh: enhancers of SMN2 splice variant expression; HEK293 SMN2-luciferase splicing reporter, luminescence, 30-36 h; Potency, µM (top dose mostly 46.1 µM), without a hit: top-dose activity change, positive = activation, hits mostly activators; 210,000 tested, 2.8% active; note: % of control where 0% means no effect; nearly all actives have a fitted effect of over 55% in size
#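 HEK293 cells carry an SMN2 minigene-luciferase reporter in which exon 7 inclusion puts luciferase in frame. Cells were seeded at 2000 cells/well, attached for 10-12 hours, then exposed to compounds for 30-36 hours at 37C before ONE-Glo luminescence.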
# ELG1 genotoxic: induces genotoxicity in HEK293T cells with luciferase-tagged ELG1. HEK293T ELG1-luciferase reporter, luminescence, 16 h. Potency, µM (doses to about 46 µM), for the others: top-dose activity change, positive = activation, most hits filed as activators. 330,000 tested, 1.3% active; note: % of control where 0% means no effect; nearly all actives have a fitted effect of over 60% in size
#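 Reporter readout depends on ELG1 protein level, which increases with genetic stress. After 16 hr compound exposure at 37 °C, luciferase activity was quantified using ONE-Glo.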
# FLuc modulator: firefly luciferase modulation, counter-screen for miR-21 project | purified FLuc, Km substrates, luminescence inhibition | Potency, µM (series often up to 57.5 µM), without a hit: top-dose activity change, negative = inhibition, most hits filed as inhibitors | 360,000 tested, 6.9% active;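 note: plate controls were vehicle for no effect and reference inhibitor for full effect; nearly all actives have a fitted effect of over 55% in size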
# Target sequence (P08659 whole entry, looked up): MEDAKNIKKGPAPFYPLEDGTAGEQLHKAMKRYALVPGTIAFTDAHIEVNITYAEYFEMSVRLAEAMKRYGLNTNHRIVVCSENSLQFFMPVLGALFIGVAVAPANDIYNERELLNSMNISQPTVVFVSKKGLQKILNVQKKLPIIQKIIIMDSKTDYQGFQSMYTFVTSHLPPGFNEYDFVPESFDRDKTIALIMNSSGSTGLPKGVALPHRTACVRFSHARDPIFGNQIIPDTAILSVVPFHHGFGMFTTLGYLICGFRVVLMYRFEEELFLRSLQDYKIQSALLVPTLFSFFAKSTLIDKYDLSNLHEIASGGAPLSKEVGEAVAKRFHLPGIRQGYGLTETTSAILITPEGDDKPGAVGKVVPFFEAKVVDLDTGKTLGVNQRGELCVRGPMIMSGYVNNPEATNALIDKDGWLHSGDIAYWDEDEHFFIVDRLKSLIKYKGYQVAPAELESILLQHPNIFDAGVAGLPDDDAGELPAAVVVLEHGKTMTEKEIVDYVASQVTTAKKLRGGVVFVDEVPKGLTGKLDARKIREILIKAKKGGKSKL
#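 Biochemical qHTS of compounds, final roughly 60 µM downward over six points, against 10 nM purified firefly luciferase using Km concentrations of substrates (10 uM D-luciferin, 10 uM ATP) in Tris acetate pH 7.5 buffer; luminescence output.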
# Rab9 prom act: Rab9 promoter activation | 320,000 tested, 2.8% active | Potency, µM (top dose mostly 9.22 µM), without a hit: top-dose activation, negative = inhibition, usual class: activators | AID 485297 | Huh7 Rab9 promoter-luciferase reporter, luminescence, 24 h; note: % of control where 0% means no effect; nearly all actives have a fitted effect of over 60% in size
#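 Luminescence from Amplite-detected luciferase (10 minutes, ambient) reports Rab9 promoter activation. Before that, stable Rab9-luciferase Huh7 cells (1500/well, reduced-serum OP-MEM I plus 10% FBS) were exposed to compound for 24 hours at 37C.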
# ELG1 DNA repair: inhibitors of ELG1-dependent DNA repair in HEK293T cells | 330,000 tested, 2.3% active | Potency, µM (series often up to 46.1 µM), inactives show at the highest dose activity change, negative = inhibition, hits mostly inhibitors | AID 504467 | HEK293T ELG1-luciferase reporter, luminescence, 16 h; DNA damage induced by 5-fluorouridine; note: % is set by controls: 0 for no effect and ±100 for the full control effect; nearly all actives have a fitted effect of over 55% in size
#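 5-Fluorouridine DNA damage + compound/DMSO, 2,000 cells/well, 16 h, 37 °C/5% CO2. ONE-Glo, 30 min RT, luminescence. Readout = decrease in reporter signal.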
# NPC1 prom act: activators of NPC1 promoter; Huh7 NPC1 promoter luciferase reporter, 24 h; Potency, µM (highest dose often 9.22 µM), for inactives: at the top dose activation, hits mostly activators; 320,000 tested, 2.4% active; AID 485313; note: % of control where 0% means no effect; nearly all actives have a fitted effect of over 60% in size
#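 Luminescence read-out of NPC1 promoter-driven luciferase in stably transfected Huh7 cells; compounds delivered in DMSO and left 24 h at 37C, 5% CO2, qHTS titration format.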
# An asterisk follows results filed as active; ? = inconclusive; . = no result shown; [ ] = remark or other dose. Sampled rows, rich in hits. Any-hit rate of the full collection: about 9.2%. Calls come from the whole dose curve; as a rule, active = well fitted curve in the direction sought with a large enough effect; inconclusive = small, poorly fitted or top-dose-only effect, or another doubt; inactive = no such curve, though single readings can be large; an effect the other way counts as inactive or inconclusive. Potency is the fitted concentration of half-maximal effect.
SMILES,SMN2 splice enh,ELG1 genotoxic,FLuc modulator,Rab9 prom act,ELG1 DNA repair,NPC1 prom act
CCCCc1nnc(NC(=O)C=C(C)C)s1,14%,-2%,-2%,3%,17%,0%
Cc1ccc(-c2nc3cc(NC(=O)C(C)C)ccc3o2)cc1C,?,?,0.27µM*,0.13µM*,?,0.35µM*
O=C(Nc1ccc(Cl)cc1)c1ccc2ncsc2c1,.,?,12µM*,3.5µM*,?,2.8µM*
COc1ccc(/C=C2\SC(=NCc3ccccc3)N(Cc3ccccc3)C2=O)cc1OC,-12%,3%,-1%,-4%,13µM*,-1%
COC(=O)c1sc(NC(=O)COc2ccccc2C)nc1C,5%,?,?,?,?,11%
CCN(CC)S(=O)(=O)c1ccc2nc(NC(=O)c3ccco3)sc2c1,12%,4%,19µM*,8%,?,16%
COc1cc(/C=C/c2cc(C(=O)O)c3ccccc3n2)cc(OC)c1O,7%,0%,9.5µM*,-9%,10%,0%
CN(CC(=O)Nc1ccccc1Cl)C(=O)COC(=O)CN1C(=O)NC2(CCCC2)C1=O,.,-4%,3%,0%,1%,3%
O=C1CCCC2=C1C(c1ccco1)Nc1ccc3ccccc3c12 (stereo not drawn),-13%,1%,?,3%,-14%,1%
COc1ccc(N2CCN(S(=O)(=O)c3ccc(-c4cc(C(F)(F)F)on4)s3)CC2)cc1,.,.,-6%,.,.,.
S=C(c1ccc(-c2ccccc2Cl)o1)N1CCOCC1,32µM*,13µM*,11µM*,?,?,?
OC(CNCc1ccccc1C(F)(F)F)C(F)(F)F (stereo not drawn),1%,0%,-2%,1%,5%,-7%
CC(C)CC1Nc2ccc(C(=O)NCCCN3CCOCC3)cc2NC1=O (stereo not drawn),.,6%,1%,2%,21%,0%
CCCCOC(=O)Nc1ccc(C(=O)OC)cc1,-2%,?,12µM*,?,?,?
Cc1ccccc1OCC(=O)N/N=C/c1cccc2cccnc12,.,2%,-15%,3%,-24%,-3%
NCCC1([N+](=O)[O-])CCNCC1,-3%[9.22 µM],.,.,.,.,.
COc1cccc2cc(C(=O)c3ccccc3)oc12,?,?,9.5µM*,3.5µM*,?,?
CC12CCC(C(=O)N(CSC(=S)N/N=C\c3ccccc3O)C1=O)C2(C)C (stereo not drawn),-40%,14%,?,-7%,?,-10%
COC(=O)c1cccnc1NC(=S)NNC(=O)c1ccccc1,13%,?,0%,?,?,22%
Cc1ccc(Nc2nc3c(c(=O)[nH]2)CCCC3)cc1,?,12%,?,?,?,?
COc1cc(CNc2ccc(N3CCOCC3)cc2)cc(Br)c1OC,-10%,-5%,-8%,2%,?,-6%
C=CCOC(=O)COc1ccc2c(C)c(C)c(=O)oc2c1,10%,2%,19µM*,-1%,3%,0%
COC(=O)c1ccc(-c2nc(-c3cccs3)no2)cc1,10%,0.37µM*,0.15µM*,?,?,0.32µM*
O=C(NCCOc1ccc(Cl)cc1)c1cccc(S(=O)(=O)N2CCCC2)c1,.,-2%,-2%,2%,8.9µM*,1%
CCN1CCN(c2ccc(NC(=O)c3ccco3)cc2)CC1,.,?,27µM*,?,?,?
SMILES,SMN2 splice enh,ELG1 genotoxic,FLuc modulator,Rab9 prom act,ELG1 DNA repair,NPC1 prom act
NC(=O)c1ccccc1N/C=C1\CCCCC1=O,9%,10%,-10%,-3%,25%,5%
CO/N=C/CC(=O)c1ccc(-c2ccccc2)cc1,12%,11%,?,12%,?,-4%
Cc1cccc(C(=O)Nc2nc3ccc(S(C)(=O)=O)cc3s2)c1,.,?,2.1µM*,?,?,2.2µM*
O=C(COC(=O)c1ccc(O)cc1O)c1ccc2c(c1)OCO2,.,7%,8.5µM*,6%,2%,?
O=C(NCCc1cn2ccccc2n1)c1ccccc1F,-14%,1%,2%,0%,16%,0%
CC1(C)Cc2nc3sc4c(N(CCO)CCO)ncnc4c3cc2CO1,19%,?,?,11%,0%,6%
FC(F)Sc1ccc(NC(=S)NC2CCCC2)cc1,?,6%,13µM*,3.2µM*,5%,27%
Cc1cc(S(=O)(=O)N2CCN(C(=O)CCC(=O)N3CCOCC3)CC2)ccc1Br,.,0%,3%,-1%,-8%,-2%
COCCn1c(C)cc(/C=C2\NC(=S)N(C)C2=O)c1C,11µM*,?,?,0%,29%,14%
CCOc1ccc(/C=N/Nc2cc(N3CCOCC3)nc(C)n2)c(O)c1,.,-8%,1%,-9%,-12%,2%
CCC(C)c1ccc(S(=O)(=O)N2CCN(C(C)CC(=O)O)CC2)cc1 (stereo not drawn),1%,-4%,3%,-2%,13%,-3%
CC(=O)N1CCN(CC(=O)Nc2ccccc2C(=O)NCc2ccc(C)cc2)CC1,.,-13%,0%,-3%,-15%,-4%

# Screening results: PubChem, National Center for Advancing Translational Sciences (NCATS)
